The record followed here is PubChem BioAssay.

Values without a mark were called inactive. No rule for the calls is given here.

Chain of Pantothenate synthetase (Mycobacterium tuberculosis (strain ATCC 25618 / H37Rv)) (P9WIL5 whole entry, looked up): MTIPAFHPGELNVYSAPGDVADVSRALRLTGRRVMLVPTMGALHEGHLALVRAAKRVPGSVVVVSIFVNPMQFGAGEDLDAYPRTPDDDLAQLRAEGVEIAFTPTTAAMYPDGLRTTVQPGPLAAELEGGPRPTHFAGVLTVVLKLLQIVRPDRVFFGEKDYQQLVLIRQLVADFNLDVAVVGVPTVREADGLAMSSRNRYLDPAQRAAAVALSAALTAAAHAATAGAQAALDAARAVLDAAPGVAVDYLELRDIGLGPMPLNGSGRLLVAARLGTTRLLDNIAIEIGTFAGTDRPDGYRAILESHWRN

The experiment addresses Pantothenate synthetase (Mycobacterium tuberculosis (strain ATCC 25618 / H37Rv)) (UniProt P9WIL5). Nature of the experiment: Coupled enzyme confirmation of inhibitors against recombinant Mtb PanC (AID 375).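 Also: 0% = full reaction with vehicle and 100% = no enzyme background.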 As to conditions: coupled enzyme assay; at 10 µM, stronger effect = higher value.
As a reminder, the inhibition is the drop in the measured response relative to a control, in per cent. On to `O=C(CN1CCC(c2nc3ccccc3s2)CC1)NCc1cccs1`, for which the inhibition is 3%.
In the case of `Cc1[nH]nc2c1C(c1ccc(F)cc1)C1=C(CC(C)(C)CC1=O)N2` (stereo not given) it was 11%; in that of `COC(=O)Cn1c(=O)c2c(nc(Br)n2CC(=O)OC)n(C)c1=O`, 0%; in that of `O=C(NCc1ccc2c(c1)OCO2)c1cccc2c1C(=O)N(C1CCCCC1)C2`, 5%.
Under `COCCCNC(=O)c1ccc(CS(=O)(=O)c2ccc(OC)cc2)o1` stands 9%.
In the case of `O=C(Cn1nc(Cc2cccnc2)c2ccccc2c1=O)NCC1CCCO1` (stereo not given) it was 0%; in that of `CCSc1nnc(NC(=O)c2cc(C)oc2C)s1`, 11%.
For `COc1cccc(-n2nnc3c(=O)n(Cc4cccc(F)c4)cnc32)c1`, the inhibition was 4%.
Under `CCCCN(C)Cc1c(C)[nH]c2c(Cl)cccc2c1=O` stands 5%.
In the case of `Cc1ccc(SC(C)c2nc(-c3ccccc3)no2)cc1` (stereo not given) it was 0%.
Under `CC(C)(C)NC(=O)Cn1nnc(-c2cccs2)n1` stands 5%.
On to `CCN(CC)CCn1c2ccccc2c2nc(C)sc21`, for which the inhibition was 1%.
Under `COc1ccc(C(=O)N2CCOCC2)cc1Br` stands 6%; under `COc1ccccc1CNC(=O)C1CCC(CNc2c(N3CCOCC3)c(=O)c2=O)CC1` (stereo not given), 0%; under `CC(=O)c1ccc(Oc2cc(C)nc(-n3nc(C)cc3C)n2)cc1`, 4%.
In the case of `CCN(CC)S(=O)(=O)c1ccc2oc(SCc3ccc(F)cc3)nc2c1` it was 5%.
Under `COc1ccc(Cl)cc1C(=O)n1nc(C)cc1C` stands 0%.
In the case of `CCN(CC)S(=O)(=O)c1ccc(NC(=O)Cn2cnc3ccccc3c2=O)cc1`, the inhibition is 0%.
In the case of `CCN(CC)CCCNC(=O)c1cn(C)c2ccc(S(=O)(=O)N(C)C)cc2c1=O` it was 10%; in that of `O=C(NC1CC1)C1CCC(=O)N1C1CCCC1` (stereo not given), 4%; in that of `O=C1C(Cl)=C(NCC2CCCO2)C(=O)N1CCc1ccccc1` (stereo not given), 0%.
In the case of `Cc1ccc(C)c(S(=O)(=O)NCc2ccc(C(=O)N3CCN(C)CC3)cc2)c1` it was 0%; in that of `CC(C)(C)n1nnnc1C(c1cccs1)N1CCN(Cc2ccccc2)CC1` (stereo not given), 12%; in that of `COC(=O)c1ccccc1NC(=O)Nc1cccs1`, 7%.
In the case of `Cc1ccnc(NS(=O)(=O)c2ccc(N=CC3=C(O)CC(C)(C)CC3=O)cc2)n1` it was 11%; in that of `CCOC(=O)CSc1nnc(-c2ccc(Cl)cc2Cl)o1`, 2%.
As for `O=C(NCc1nc2ccccc2[nH]1)c1ccc(Cl)c(S(=O)(=O)N2CCCC2)c1`, the inhibition was 1%.
For `CCc1nnc(NC(=O)C2CCCN2S(=O)(=O)c2ccc(C)cc2)s1` (stereo not given), the inhibition is 2%.
Under `CCOC(=O)c1ccccc1NC(=O)CSc1nccn1C` stands 0%; under `Cc1[nH]nc2c1C(C1CC=CCC1)C(C#N)=C(N)O2` (stereo not given), 3%; under `CC1CC(C)CN(c2nc3c(c(=O)[nH]c(=O)n3C)n2CCCSc2nc3ccccc3s2)C1` (stereo not given), 7%.
Under `O=c1[nH]c(=O)n([C@H]2C[C@H](O)[C@@H](CO)O2)cc1F` stands 0%.
On to `Cc1ccc2[nH]c(=O)c(C(c3nnnn3CCc3ccccc3)N3CCOCC3)cc2c1` (stereo not given), for which the inhibition is 6%.
In the case of `C=CCOC(=O)CC(NC(=O)c1ccccc1)c1ccccc1` (stereo not given) it was 0%.
In the case of `O=C(NCC(F)(F)F)Nc1cccnc1` it was 7%; in that of `CCOC(=O)c1cnc(-n2nc(C)cc2C)nc1N1CC(C)OC(C)C1` (stereo not given), 0%; in that of `CCOC(=O)c1[nH]c2ccc(Br)cc2c1NC(=O)CNC`, 4%.
In the case of `O=C(Nc1ccccc1C(F)(F)F)c1cc(S(=O)(=O)N2CCOCC2)ccc1F` it was 0%; in that of `Cc1nnc2sc(-c3cccc(NC(=O)c4cccnc4)c3)nn12`, 0%.
Consider `C/C(N)=C(\C#N)C(=O)NCCc1ccccn1`, for which the inhibition is 0%.
